Rows were chosen to be rich in hits. Some 4.1% of all compounds tested hit in one or more screens of this group.
hgDAF12 agonist: H. glycines DAF-12 receptor agonists, primary screen, cell-based, luminescence, HEK293, GAL4 fusion, UAS-luciferase | HEK293 GAL4-hgDAF12 UAS-luciferase reporter, agonist luminescence; normalized to butyrate control | activation, % at 6.8 µM | actives 1.8% (n = 370,000);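 active means activation above a cutoff set at the mean of all screened compounds plus 3 SD, cut at about 10% in these data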;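 further: 0% = DMSO wells and 100% = sodium butyrate wells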
hcDAF12 agonist: H. contortus DAF-12 nuclear receptor activators, primary screen, cell-based, luminescence, HEK293, lit1-tk-luc reporter; HEK293 hcDAF-12 lit1-tk-luc reporter; 0% DMSO, 100% Δ7-dafachronic acid; activation, % at 6.8 µM; actives 1.4% (n = 370,000);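 active means activation above the mean of all tested compounds plus 3 SD, cut at about 5.5% in these data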;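 further: 100% = response to 3 µM Δ7-dafachronic acid high control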
ssDAF12 agonist: S. stercoralis DAF-12 nuclear receptor activators, primary screen, cell-based, luminescence, HEK293, GRIP1 co-expression, lit1-tk-luc | HEK293 ssDAF-12/GRIP1 lit1-tk-luc reporter; % of 3 µM dafachronic acid response | Nuclear hormone receptor DAF-12 (Strongyloides stercoralis) | actives 1% (n = 370,000) | activation, % at 6.8 µM;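 active means activation above the mean over all tested compounds plus 3 SD, cut at about 0.9% in these data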;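 further: 0% = DMSO-only wells and 100% = 3 µM delta7-dafachronic acid wells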
DAX1 inh-1: DAX1 (NR0B1) inhibitors on StAR promoter, primary screen, cell-based, luminescence, SF-1 (NR5A1), full-length DAX-1; HEK293T StAR-luciferase reporter, SF-1/DAX-1 repression relief; inhibition, % at 6.8 µM; actives 1.1% (n = 370,000); AID 652010, 2013;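 active means inhibition above the mean over all tested compounds plus 3 SD, cut at about 3.6% in these data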;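 further: 0% = DAX-1 cells with DMSO and 100% = cells lacking DAX-1 with DMSO; higher inhibition means more luminescence from relief of DAX-1 repression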
DAX1 inh-2: DAX1 (NR0B1) inhibitors, primary screen, cell-based, HEK293, Gal4-DAX1, luciferase luminescence; Nuclear receptor subfamily 0 group B member 1 (Homo sapiens), P51843; HEK293 Gal4-DAX1 luciferase reporter; inhibition, % at 6.75 µM; actives 0.99% (n = 340,000); AID 504766, 2011;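 active means inhibition above the mean over all tested compounds plus 3 SD, cut at about 4.2% in these data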;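 further: 0% = DAX1-transfected cells with DMSO and 100% = empty-vector control cells with DMSO; inhibition shows as a rise in luminescence from relieved DAX1 repression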
Target sequence (P51843 207-470 limits assumed): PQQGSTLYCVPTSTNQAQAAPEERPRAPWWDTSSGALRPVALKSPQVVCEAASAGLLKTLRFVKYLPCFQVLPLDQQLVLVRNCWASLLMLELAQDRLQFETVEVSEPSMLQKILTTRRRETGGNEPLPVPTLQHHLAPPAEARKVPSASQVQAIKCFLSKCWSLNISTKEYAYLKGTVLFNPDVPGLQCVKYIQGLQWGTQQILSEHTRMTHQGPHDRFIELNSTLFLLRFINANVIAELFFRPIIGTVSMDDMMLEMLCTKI
hgDAF12 ag: H. glycines DAF-12 receptor agonists, confirmation, cell-based, luminescence, HEK293, GAL4-LBD fusion | shares compounds with hgDAF12 agonist | HEK293 GAL4-hgDAF12 luciferase reporter, agonist mode; percent of butyrate response | activation, % at 6.8 µM | actives 80% (n = 3,300) | AID 743050, 2013;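 active means mean activation over triplicate wells above the hit cutoff derived from the earlier primary screen, cut at about 11% in these data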;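 further: 0% = DMSO low control and 100% = 2 mM sodium butyrate high control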
LXR ag 2: LXR agonists, Gal4 luciferase reporter, confirmation, counter-screen for hgDAF-12 agonist project, cell-based, luminescence, HEK293, H. glycines campaign | shares compounds with hgDAF12 agonist | 24 h | activation, % at 6.8 µM | 3,300 tested, under 10 active | AID 743051, 2013;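 active means mean activation of the triplicate above a set limit carried over from the primary screen, none filed active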
The depositor's hits bear a star; x = not tested or not shown.

SMILES	hgDAF12 agonist	hcDAF12 agonist	ssDAF12 agonist	DAX1 inh-1	DAX1 inh-2	hgDAF12 ag	LXR ag 2
Cc1ccc(NC(=O)c2ccc3nsnc3c2)c(Cl)c1	14*	5.8*	1.1*	2	3	15*	1
CC(/C=N/NC(=O)c1ccccn1)=C\c1ccco1	14*	4	1.2*	2	x	11*	1
O=C(CN1CCN(C(=O)c2cc(C3CC3)nn2-c2ccccc2)CC1)Nc1ccc(F)cc1	15*	-1	-1	-1	0	-3	0
Fc1cc(F)c(CSc2nnc(-c3cccnc3)n2Cc2ccccc2)cc1F	-1	-2	-1	0	x	x	x
CCCCCCCC(=O)N[C@H]1CC[C@@]23CCCN2C(=O)CCC[C@H]3[C@H]1CCC	5	-2	-2	x	x	x	x
CCC(=O)N=c1sc2c(OC)ccc(OC)c2n1C	-1	1	-1	1	0	x	x
CC1CCc2c(C(=O)NCc3ccccn3)csc2C1 (stereo not drawn)	17*	4	-1	2	1	7	0
COc1cccc(NC(=O)Nc2nc(SC(C)(C)C)ns2)c1	-1	-2	-2	-1	-3	x	x
O=C1/C(=C/c2ccccc2)CCCc2ccccc21	14*	3	0	1	0	11*	0
Cc1ccc(Nc2nc(-c3ccc(C)cc3)c(CC(=O)O)s2)cc1	6	4	-1	0	0	x	x
C=C(C)C1CC=C(C)/C(=N/NC(=O)c2ccoc2C)C1 (stereo not drawn)	20*	5.9*	0	4.3*	3	1	0
COc1ccc(-n2ncc3c(N4CCC(C(N)=O)CC4)ncnc32)cc1	14*	5	0	3	3	15*	1
COc1cc(/C=N/NS(=O)(=O)c2ccc3ccccc3c2)ccc1OCc1ccc(C(=O)O)cc1	15*	3	0	3	-7	13*	1
CCOC(=O)NC1(NC(C)C)Oc2ccccc2O1	-1	2	-1	1	1	x	x
CCOC(=O)CC1(O)CSc2nc(N)cc(=O)n21 (stereo not drawn)	4	0	-1	0	x	x	x
O=C(N/N=C/C(Cl)=C\c1ccccc1)c1cccs1	18*	4	1.4*	2	3	16*	1
O=C(Nc1ccc(OC(F)(F)F)cc1)Nc1c(-c2ccccc2)nc2ncccn12	-1	-2	-1	0	x	x	x
COc1ccc(/C=N/Nc2ccccn2)cc1O	17*	4	0	2	3	12*	0
CCC(=O)c1ccc(OCc2ccccc2)c(OC)c1	14*	3	0	4	4.7*	10	1
Oc1ccc(-c2cnc3ccccc3n2)cc1	15*	4	-1	2	3	20*	1
NC(=O)c1sc2nc(-c3ccco3)ccc2c1N	3	0	-1	1	0	x	x
COc1ccc(-c2nc3cc([N+](=O)[O-])ccc3o2)cc1	14*	2	0	2	6.2*	17*	1
Cc1[nH][nH]c(=O)c1C(c1ccccc1[N+](=O)[O-])C(C#N)C#N (stereo not drawn)	2	1	-1	0	1	x	x

Screening data: PubChem, The Scripps Research Institute Molecular Screening Center
